Screens deposited in PubChem by National Center for Advancing Translational Sciences (NCATS).
Rows were chosen to be rich in hits. Some 21% of all compounds tested hit in one or more screens of this group.
CHX counter: affects cycloheximide protein synthesis inhibition readout, counter-screen; 300,000 compounds, 12% hits; cell reporter, cycloheximide protein synthesis inhibition counterscreen; max response, %; AID 2314; in the data active = max response mostly above about 13%, no sharp cut-off; inactive = mostly below about 14%; also: read at 38.3 µM for the half of the compounds with a filed dose
Sm TGR block: blocks Schistosoma mansoni thioredoxin glutathione reductase | purified TGR, DTNB reduction, TNB absorbance 405 nm | Potency, µM (highest dose often 114 µM), most hits filed as inhibitors | 360,000 compounds, 3% hits; also: nearly all actives have a fitted effect of over 60% in size
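Kinetic colorimetric format: TGR-catalysed, NADPH-driven DTNB reduction monitored via TNB absorbance. Enzyme dispensed at 20 nM; compound exposure 15 min at room temperature before reaction start.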
NS1 inh: influenza NS1 inhibition | Potency, µM (doses to about 46.1 µM) | AID 2326 | 270,000 compounds, 0.4% hits; calls by dose curve; also: actives are rising curves; nearly all actives have a fitted effect of over 50% in size
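Growth recovery, yeast-based: influenza A NS1 expressed in S. cerevisiae causes slow growth, and suppressors are detected by OD600. The parent strain without NS1 is used as positive control.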
Shiga inhibitor: blocks Shiga toxin action in Vero cells; 290,000 compounds, 9.2% hits; Vero cells, Shiga toxin protein synthesis inhibition reporter; AID 2315; inhibition, % at 38.7 µM; in the data active = inhibition mostly above about 28%, no sharp cut-off; inactive = mostly below about 43%
Pf growth 96h: P. falciparum growth inhibition at 96 hour, primary screen for plastid delayed-death inhibitors; P. falciparum luciferase reporter growth, 96 h; Potency, µM (titrated, usually from 28.7 µM), most hits filed as inhibitors; 320,000 compounds, 6.9% hits; AID 504834
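Erythrocytes infected with luciferase-expressing P. falciparum were dispensed at 2% hematocrit and 0.05% parasitemia (final), then incubated with compounds 96 hours at 37 C in 5% CO2. Luminescence after detection reagent addition reported growth.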
Pf growth 48h: inhibits P. falciparum growth in the first generation, 48 h. P. falciparum luciferase growth in erythrocytes, 48 h. Potency, µM (doses to about 28.7 µM), actives largely listed as inhibitors. 310,000 compounds, 5.9% hits. AID 504832
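Firefly luciferase activity from engineered P. falciparum reports growth; inhibitors lower the luminescent signal. Cultures contained 2% hematocrit erythrocytes at 0.1% final parasitemia.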
Of the large screens only hits and unclear results are named; the others gave an inactive call. Unless noted, calls follow the shape of the dose curve; as a rule, active = well fitted curve in the direction sought with a large enough effect; inconclusive = small, poorly fitted or top-dose-only effect, or another doubt; inactive = no such curve, though single readings can be large; an effect the other way counts as inactive or inconclusive.

COc1cc(C)nc(NCc2ccccc2)n1	Pf growth 96h inconclusive
COCC(C)NC(=O)c1cc2c(=O)n3cccc(C)c3nc2s1 (stereo not drawn)	none (no result: CHX counter, NS1 inh, Shiga inhibitor, Pf growth 96h, Pf growth 48h)
CC(=O)Nc1ccc(NC(=O)CN2CCN(c3ccccn3)CC2)cc1	none
CCN(Cc1cc2ccccc2[nH]c1=O)C(=O)C(C)C	Pf growth 96h 0.928µM
CCOc1c(Br)cc(/C=N\NC(=O)c2ccccc2)cc1OC	CHX counter 32, Shiga inhibitor active, Pf growth 96h 8.3µM, Pf growth 48h 5.2µM
COc1ccc(N2CCN(CC(O)COCCOc3ccc(Br)cc3)CC2)cc1 (stereo not drawn)	none
CCc1nc(SCc2nc3ccccc3[nH]2)c2oc3ccccc3c2n1	CHX counter 14, Pf growth 96h inconclusive (no result: Pf growth 48h)
N#Cc1ccc(C(=O)OCCCc2cc3ccccc3c(=O)o2)cc1	Sm TGR block 50.1µM (no result: CHX counter, NS1 inh, Shiga inhibitor)
CCc1ccc(C(=O)Nc2ccc3nc(C)ccc3c2)cc1	CHX counter 31.1
C=CCC(C=C)[N+]1(CC(=O)OC)CCCCC1 (stereo not drawn)	Pf growth 96h inconclusive (no result: NS1 inh)
C=CCOc1c(OC)cc(/C=N/Nc2cccc(C(=O)O)c2)c(Br)c1Br	CHX counter 49.9, Sm TGR block 56.2µM, Shiga inhibitor 187.2
CCc1ccccc1NC1c2ccccc2C(=O)N1Cc1ccco1 (stereo not drawn)	none
Cc1cc(C(=O)COC(=O)c2cc(Cl)ccc2N)c(C)n1Cc1ccco1	CHX counter 91, Shiga inhibitor 119
Cc1cc(S(=O)(=O)Nc2c(NC3CCCCC3)c3ccccc3oc2=O)ccc1F	Pf growth 96h 10µM
O=C(c1ccc(Cl)cc1)C1C2C(=O)N(c3ccccc3)C(=O)C2C2CCCN21 (stereo not drawn)	Sm TGR block inconclusive, Pf growth 96h 15µM, Pf growth 48h inconclusive
COc1ccc(/C=N/N2C(=O)C3C4C=CC(C4)C3C2=O)cc1[N+](=O)[O-] (stereo not drawn)	none (no result: Sm TGR block)
Cn1nnnc1SCC(=O)Nc1ccc(Br)cc1Cl	Sm TGR block 28µM (no result: Pf growth 96h)
CCc1nc(SCC(=O)N2CCN(c3ccccc3)CC2)c2oc3ccccc3c2n1	NS1 inh inconclusive
NC(=O)N/N=C/c1coc2ccc(O)cc2c1=O	Pf growth 96h inconclusive, Pf growth 48h inconclusive
CC(=O)c1sc(NC(C)c2ccccc2)nc1C (stereo not drawn)	none
CN(C)C(=O)c1cc(C(=O)c2ccccc2Br)c[nH]1	none
Cc1ccnc(N2C(=O)c3ccccc3C2Nc2ccccc2Cl)c1 (stereo not drawn)	Shiga inhibitor 29, Pf growth 96h inconclusive, Pf growth 48h inconclusive
O=C(/C=C/c1ccco1)Nc1ccc(S(=O)(=O)N2CCOCC2)cc1	Sm TGR block inconclusive
O=C1CCCC2=C1C(c1ccco1)Nc1ccc3ccccc3c12 (stereo not drawn)	CHX counter 33, Sm TGR block inconclusive, Shiga inhibitor 45, Pf growth 48h inconclusive
O=C(CSc1cccc2cccnc12)Nc1ccccc1F	CHX counter 16, Pf growth 96h inconclusive
CS(=O)(=O)c1ccc2nc(NC(=O)CCC(=O)c3cccs3)sc2c1	CHX counter 17, Pf growth 96h 12µM, Pf growth 48h inconclusive
CCOC(=O)c1cc2cc3ccccc3cc2[nH]1	CHX counter 54.1, Shiga inhibitor 150.2
Cc1ccc(C(=O)NCCNc2ncc(C(F)(F)F)cc2Cl)cc1[N+](=O)[O-]	Pf growth 96h 7.4µM, Pf growth 48h inconclusive
O=C(CCc1ccccn1)N1CCCC(CNS(=O)(=O)c2cccs2)C1 (stereo not drawn)	Pf growth 96h inconclusive
Cc1ccc(SCCNC(=O)CN(c2cccc(C)c2C)S(C)(=O)=O)cc1	none (no result: CHX counter, NS1 inh, Shiga inhibitor, Pf growth 96h, Pf growth 48h)
O=S(=O)(c1ccc(Cl)cc1)N1CCN(S(=O)(=O)c2ccc3c(c2)OCCO3)CC1	none (no result: Sm TGR block, NS1 inh, Pf growth 96h, Pf growth 48h)
CS(=O)(=O)Oc1ccc(Br)cc1/C=C1/N=C(c2ccco2)OC1=O	Pf growth 96h 10.4µM
O=C(c1ccccc1Cc1ccccc1)N1CCN(S(=O)(=O)c2ccccc2)CC1	Pf growth 96h inconclusive
Cc1cc(OC(C)C(=O)N(Cc2ccco2)Cc2ccccc2F)cc(C)c1Cl (stereo not drawn)	none (no result: CHX counter, NS1 inh, Shiga inhibitor, Pf growth 96h, Pf growth 48h)
CCOc1ccc(NC(=O)CCn2c(=O)c3cccn3c3cccnc32)cc1	none (no result: CHX counter, NS1 inh, Shiga inhibitor, Pf growth 96h, Pf growth 48h)
COc1ccc(Nc2nnc(SC(C(=O)Nc3cc(C)ccc3C)c3ccccc3)s2)cc1 (stereo not drawn)	Pf growth 96h inconclusive, Pf growth 48h inconclusive (no result: NS1 inh)
Cc1cccc2sc(NC(=O)C3CCCO3)nc12 (stereo not drawn)	CHX counter 32, Shiga inhibitor 111, Pf growth 96h inconclusive
COc1ccc(-n2ncc3c(NCCCOC(C)C)ncnc32)cc1	none (no result: CHX counter, NS1 inh, Shiga inhibitor, Pf growth 96h, Pf growth 48h)
O=C(O)Cn1ncn(-c2ccc(OC(F)(F)F)cc2)c1=O	Pf growth 96h inconclusive (no result: NS1 inh)
Cn1c2ccccc2c(=O)c2cc(C#Cc3ccccn3)ccc21	CHX counter 23, Sm TGR block 20µM, Pf growth 96h inconclusive
COc1cccc(OCC(=O)Nc2c(C(=O)Nc3ccc(OC)cc3OC)oc3ccccc23)c1	none (no result: CHX counter, Sm TGR block, Shiga inhibitor, Pf growth 96h, Pf growth 48h)
COc1ccccc1Nc1nc(NCc2ccco2)c2ccccc2n1	CHX counter 24.0, Pf growth 96h inconclusive, Pf growth 48h inconclusive
COc1ccc(CCNC(=O)c2cc(COc3c(C)cccc3C)on2)c(OC)c1	CHX counter 77, Shiga inhibitor 65
COCCCN(C(=O)Cc1csc(-c2cccc(Cl)c2)n1)c1c(N)n(Cc2ccccc2)c(=O)[nH]c1=O	Pf growth 96h inconclusive, Pf growth 48h inconclusive (no result: CHX counter, NS1 inh, Shiga inhibitor)
S=C(NCCCCc1ccccc1)NCc1ccccc1	Pf growth 96h inconclusive
C/C(=N\NC(=O)c1ccccc1O)c1ccc(NC(=O)Cc2ccccc2)cc1	CHX counter 29, Shiga inhibitor 41
COc1ccc(NC(=O)c2sc3nc(N4CCCC4)c4c(c3c2N)CC(C)(C)OC4)cc1	Pf growth 96h 12µM, Pf growth 48h 13µM
Cc1ccccc1/C=N/NC(=O)c1ccc(-n2cnnn2)cc1	none (no result: CHX counter, NS1 inh, Shiga inhibitor)
CCc1c(C(=O)NNC(=S)NCC(C)C)csc1C	none
CNC(=O)c1cccnc1Nc1cccc(C(F)(F)F)c1	CHX counter 27
CCc1ccc(C2=NNC(=Nc3cccc(S(=O)(=O)N(C)C)c3)SC2)cc1	Pf growth 96h inconclusive, Pf growth 48h inconclusive
